PubChem BioAssay AID504652 (National Center for Advancing Translational Sciences (NCATS), 2011)
Values joined by “and” are separate entries in the source; they are usually repeats but may differ in a detail not shown here. Identical values can stand only once. In all, about 360,000 compounds went through this assay and about 11,000 (3.1%) were called active. No stated cut-off is given here; in the data, active means activity change below about -30%; inactive means the rest. The sample as a whole holds a higher share of actives than the screen did.
On the % scale 0 is the no-effect control and ±100 the full control effect.

Each molecule was assayed against D(1A) dopamine receptor (Homo sapiens) (UniProt P21728) (assay: Antagonist of Human D 1 Dopamine Receptor: qHTS). Settings: HEK293 TREx D1 cells, calcium flux, dopamine EC80; at 10 µM; active compounds read low.
Chain of D(1A) dopamine receptor (Homo sapiens) (P21728 whole entry, looked up): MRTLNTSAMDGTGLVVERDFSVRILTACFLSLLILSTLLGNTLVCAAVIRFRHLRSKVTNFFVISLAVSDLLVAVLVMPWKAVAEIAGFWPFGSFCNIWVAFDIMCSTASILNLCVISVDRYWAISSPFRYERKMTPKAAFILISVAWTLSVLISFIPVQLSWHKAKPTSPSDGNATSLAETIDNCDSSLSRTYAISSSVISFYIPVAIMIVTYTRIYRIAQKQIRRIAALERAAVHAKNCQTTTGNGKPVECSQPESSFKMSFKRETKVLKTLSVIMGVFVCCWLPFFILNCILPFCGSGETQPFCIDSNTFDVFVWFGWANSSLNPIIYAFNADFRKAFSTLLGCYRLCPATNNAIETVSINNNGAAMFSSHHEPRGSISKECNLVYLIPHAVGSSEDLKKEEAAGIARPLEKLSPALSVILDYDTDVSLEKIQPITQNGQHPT
Method in brief: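 Inducible Hek293 Trex D1 cells (tetracycline, overnight, 30 C). Calcium dye 30–90 min RT. Antagonist mode: EC80 dopamine added after 180 s compound read.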
For `COC(=O)c1ccc(NC(=S)Nc2cccc(C)n2)cc1`, the activity change, negative = inhibition was -4.64% (inactive). For `CCCCN(CC)C(=O)c1ccc2c(c1)OCO2`, the activity change, negative = inhibition was -2.46% (inactive). `Cc1ccc(C(=O)N2CCN(S(=O)(=O)N3CCOCC3)CC2)cc1` was tested, and the activity change, negative = inhibition was -3.63% (inactive). With `O=C(Oc1ccc(C(=S)N2CCOCC2)cc1)c1ccc(F)cc1` the activity change, negative = inhibition was -12.9% (inactive). In the case of `CCc1ccc(NC(=O)c2cc(S(=O)(=O)NC3CCCCCC3)ccc2F)cc1`, the activity change, negative = inhibition is reported as 1.8% (inactive). For `N#Cc1c(NC(=O)CCCl)sc2c1CCCCC2`, the activity change, negative = inhibition was -30.1% (active). With `CC1=NN(C(=O)CCCc2ccccc2)C(O)(C(F)(F)F)C1` (centres undefined) the activity change, negative = inhibition was -32.5% (active). `CC(=O)Nc1ccc2nc(SCCOc3cc(C)cc(C)c3)sc2c1` was tested, and the activity change, negative = inhibition was -35.7% (active). With `CC(C)N(Cc1nnc(-c2ccc(Cl)cc2)o1)C(=O)C1=COCCO1` the activity change, negative = inhibition was 2.43% (inactive). `Cc1ccc(Cl)cc1NC(=O)CCS(=O)(=O)c1ccc(Br)s1` was tested, and the activity change, negative = inhibition was 6.29% (inactive). In the case of `C=C(Cl)COC(=O)C1C2C=CC(C2)C1C(=O)O` (centres undefined), the activity change, negative = inhibition is reported as 6.01% (inactive). `CCCCOC(=O)c1[nH]c(C)c(C(=O)OC)c1C` was tested, and the activity change, negative = inhibition was -0.924% (inactive). For `COc1ccc(CNC(=O)Cc2coc3ccc(C(C)C)cc23)cc1`, the activity change, negative = inhibition was -5.84% (inactive). `O=C(Nc1ccc(F)cc1F)c1ccc2c(=O)n3c(nc2c1)CCCCC3` was tested, and the activity change, negative = inhibition was 0.28% (inactive). In the case of `O=C(Nc1ccc(OC(F)(F)F)cc1)c1cc2c(=O)n3ccccc3nc2s1`, the activity change, negative = inhibition is reported as -3.02% (inactive). With `O=C(O)C(c1ccccc1)C1(O)CCCCC1` (centres undefined) the activity change, negative = inhibition was -1.48% (inactive). In the case of `Cc1ccc2ccc3c(c2n1)NS(=O)(=O)c1ccccc1-3`, the activity change, negative = inhibition is reported as 8.65% (inactive). In the case of `COc1cc(NC(=O)c2ccc(-c3csc(C)n3)cc2)c(OC)cc1Cl`, the activity change, negative = inhibition is reported as -3.88% (inactive). With `CNC(=O)c1[nH]cnc1C(=O)N[C@@H](CC(C)C)C(=O)OC(C)(C)C` the activity change, negative = inhibition was -1.57% (inactive). `CCCSc1nc2[nH]ncc2c(=O)[nH]1` was tested, and the activity change, negative = inhibition was -32.5% (active). `Cc1cccc(-n2ncc(C(=O)N3CCc4ccccc4C3)c2C2CCN(C(=O)OC(C)(C)C)CC2)c1` was tested, and the activity change, negative = inhibition was 7.17% (inactive). `Cc1ccc2c(c1)-c1c(cnn1CC(=O)Nc1ccccc1C#N)CO2` was tested, and the activity change, negative = inhibition was 23.7% (inactive). For `CNc1ccc(NC(C)=O)cc1[N+](=O)[O-]`, the activity change, negative = inhibition was -1.26% (inactive). In the case of `CSc1ccc(CCNC(=O)c2cc(C)nc3c2c(C)nn3-c2cccc(F)c2)cc1`, the activity change, negative = inhibition is reported as -11.8% (inactive). `CCCCOc1ccc(C(=O)Nc2cccc(-c3nc4ccccc4o3)c2C)cc1` was tested, and the activity change, negative = inhibition was -0.438% (inactive). In the case of `O=C(NCCc1csc(-c2ccc(C(F)(F)F)cc2)n1)C(=O)Nc1ccc(F)c(Cl)c1`, the activity change, negative = inhibition is reported as -0.398% (inactive). `Cc1oc2cc([N+](=O)[O-])c(O)c([N+](=O)[O-])c2c1C(=O)c1ccc(Br)cc1` was tested, and the activity change, negative = inhibition was -36.4% (active). `Cc1ccc(Cl)cc1NC(=O)NC1COc2ccccc2C1` (centres undefined) was tested, and the activity change, negative = inhibition was -23% (inactive). For `CNC(=O)CN1C(=O)c2cccnc2Sc2ccccc21`, the activity change, negative = inhibition was 2.47% (inactive). In the case of `Cc1ccc(-c2nn(CCC(=O)Nc3ccc(OC(F)(F)F)cc3)c(=O)c3ccccc23)cc1`, the activity change, negative = inhibition is reported as -11% (inactive). For `Cc1ccc2c(cnn2C(=O)CCC(=O)NC2CCCC2)c1`, the activity change, negative = inhibition was -47.2% (active). With `O=C(c1ccc(-c2ccccc2)cc1)C1CCCN(C(=O)c2cncs2)C1` (centres undefined) the activity change, negative = inhibition was -2.69% (inactive). In the case of `CC(=O)c1cccc(Nc2ccc3cc(S(=O)(=O)N4CCC(C)CC4)ccc3n2)c1`, the activity change, negative = inhibition is reported as 13.5% (inactive). With `Cc1nn(-c2ccccc2)c(C)c1NC(=O)COC(=O)c1cc(Cl)ccc1O` the activity change, negative = inhibition was -7% (inactive). With `COc1ccc(OC)c(NC(=O)/C=C/c2ccc(C)o2)c1` the activity change, negative = inhibition was -17.2% (inactive). With `CCCNC(=O)C1CCC(Cn2c(=O)c3sccc3n(Cc3ccccc3F)c2=O)CC1` (centres undefined) the activity change, negative = inhibition was -11.6% (inactive). With `CCOC(=O)N1CCN(CC(=O)Nc2ccc(F)cc2)CC1` the activity change, negative = inhibition was 4.05% (inactive). `O=C(NNC(=O)c1ccc(-n2cncn2)c([N+](=O)[O-])c1)c1ccccc1` was tested, and the activity change, negative = inhibition was -5.21% (inactive). For `OCCC1CN(Cc2cnc(-c3ccccc3)s2)CCN1CCc1ccccc1` (centres undefined), the activity change, negative = inhibition was -3.13% (inactive). `Cc1ccccc1CN1CCC(CNC(=O)c2cc3ccc4cccnc4c3[nH]2)CC1` was tested, and the activity change, negative = inhibition was -3.23% (inactive). `Cn1c(SCC(=O)N2CCCCC2)nc2c(c1=O)SCC2` was tested, and the activity change, negative = inhibition was -2.45% (inactive). `COc1ccccc1N1CCN(Cc2cc(OC)c3c(c2)OCO3)CC1` was tested, and the activity change, negative = inhibition was -0.813% (inactive). With `CCOCCCNC(=O)c1c(NC(=O)Cc2coc3c(C)c(C)ccc23)sc2c1CCC2` the activity change, negative = inhibition was 11.9% (inactive). `COc1ccc(-c2onc(C)c2C)cc1S(=O)(=O)NCCc1ccccc1` was tested, and the activity change, negative = inhibition was -3.85% (inactive). For `COc1ccc(NC(=O)N2CCCn3nc(C)cc32)cc1OC`, the activity change, negative = inhibition was -22.3% (inactive). In the case of `CCOc1ccc(-c2cc3c(=O)n(CC(=O)NCc4ccc(OC)cc4)ccn3n2)cc1`, the activity change, negative = inhibition is reported as 8.73% (inactive). `Cc1ccc(C(=O)Cc2nnc(C)s2)cc1` was tested, and the activity change, negative = inhibition was 7.19% (inactive). With `CN(CC(=O)Nc1ccc(F)cc1)C(=O)c1ccc(-c2ccc(Cl)cc2)o1` the activity change, negative = inhibition was -13.8% (inactive). `CCOc1cc(C(=S)N2CCOCC2)ccc1OS(=O)(=O)c1ccc(Br)cc1` was tested, and the activity change, negative = inhibition was -30.6% (active). `COc1ccc(CNC(=O)COC(=O)c2c(C)nn(-c3ccccc3)c2C)cc1OC` was tested, and the activity change, negative = inhibition was -26% (inactive). In the case of `O=C1/C(=C/c2ccc(F)cc2)SC(=S)N1CCCC(=O)N1CCCCC1CCO` (centres undefined), the activity change, negative = inhibition is reported as -30.8% (active). `COc1ccc(OCCCn2c(C3CC(=O)N(c4ccc(F)cc4)C3)nc3ccccc32)cc1` (centres undefined) was tested, and the activity change, negative = inhibition was -46.1% (active). `COc1ccc(OC)c(S(=O)(=O)Nc2c(C)nn(C)c2C)c1` was tested, and the activity change, negative = inhibition was 2.31% (inactive). In the case of `CC(Sc1oc(-c2ccco2)nc1S(=O)(=O)c1ccc(Br)cc1)c1ccccc1` (centres undefined), the activity change, negative = inhibition is reported as 6.94% (inactive). With `CCN(CC)C(=O)C(=O)c1cn(CC(=O)NCc2ccc3c(c2)OCO3)c2ccccc12` the activity change, negative = inhibition was -3.14% (inactive). In the case of `CCOc1ccccc1OCCCNCc1ccccc1`, the activity change, negative = inhibition is reported as -23.9% (inactive). In the case of `CC1=C(C(=O)OCC2CCCCC2)C(c2c(F)cccc2Cl)CC(=O)N1` (centres undefined), the activity change, negative = inhibition is reported as -8.23% (inactive). For `Cc1ccc(S(=O)(=O)N2CCCC(C(=O)N3CCN(C)CC3)C2)cc1` (centres undefined), the activity change, negative = inhibition was 10.2% (inactive). `CC(=O)NNC1=Nc2ccccc2N(C)C(C)C1` (centres undefined) was tested, and the activity change, negative = inhibition was 3.33% (inactive). `Cc1ccc(CC2C(=O)N(c3ccc(F)cc3)C(=O)C2C)cc1` (centres undefined) was tested, and the activity change, negative = inhibition was -14.1% (inactive). For `CCOC(=O)CNC(=O)c1cc2c(=O)n3cccc(C)c3nc2s1`, the activity change, negative = inhibition was 0.697% (inactive). For `Cc1ccccc1OCC(=O)Nc1ccc(N2CCN(C(=O)C(C)C)CC2)c(Cl)c1`, the activity change, negative = inhibition was -31% (active). With `COc1ccccc1OCc1ccc(C(=O)NC(C)c2ccccc2)o1` (centres undefined) the activity change, negative = inhibition was 10.5% (inactive). `Cc1ccccc1CN1C(=O)c2ccccc2Sc2ccc(C(=O)NCCCN3CCOCC3)cc21` was tested, and the activity change, negative = inhibition was -9.56% (inactive) and -12% (inactive). In the case of `Cc1ccc(CNC(=O)CCNS(=O)(=O)c2ccc3c(c2)oc(=O)n3C)cc1`, the activity change, negative = inhibition is reported as -2.95% (inactive). In the case of `c1ccc(-n2ncc3c2ncn2c(C4CCCCC4)nnc32)cc1`, the activity change, negative = inhibition is reported as -30.2% (active). For `Cc1ccc2oc(=O)c3cnn(CC(=O)NCc4ccccc4Cl)c3c2c1`, the activity change, negative = inhibition was 1.96% (inactive). For `COc1cccc(Cn2c(CNS(=O)(=O)c3ccc(Cl)s3)nc3cccnc32)c1`, the activity change, negative = inhibition was 25.3% (inactive). `Cc1cn(C)c(CC(=O)NCc2ccccc2)c1C(=O)O` was tested, and the activity change, negative = inhibition was 0.691% (inactive). With `N#CN1CCC(NC(=O)c2ccc(F)cc2)CC1` the activity change, negative = inhibition was -14.9% (inactive). With `CCOc1ccc(NC(=O)C(C)N2C(=O)c3ccccc3C2=O)cc1` (centres undefined) the activity change, negative = inhibition was -42.7% (active). `O=S(=O)(c1ccc2c(c1)OCCO2)N1CCN(S(=O)(=O)c2cc(F)ccc2F)CC1` was tested, and the activity change, negative = inhibition was -3.7% (inactive). In the case of `CC1CN(C(=O)CCC(=O)NCCCN2CCC(Cc3ccccc3)CC2)c2cc(Cl)ccc2O1` (centres undefined), the activity change, negative = inhibition is reported as -43.5% (active). `Cc1ccc(C)c(N2CCN(CCCNC(=O)Nc3ccc(Cl)cc3)CC2)c1` was tested, and the activity change, negative = inhibition was -58.4% (active). `CCc1cc2c(cc3c(=O)n(CC(=O)NCCc4ccc(OC)c(OC)c4)ncn32)s1` was tested, and the activity change, negative = inhibition was -0.482% (inactive). `Oc1ccc(Cl)cc1C1C=C(c2ccc3c(c2)OCO3)NC(c2ccc(F)c(Br)c2)N1` (centres undefined) was tested, and the activity change, negative = inhibition was -22.1% (inactive). In the case of `O=S(=O)(Nc1ccc2nc(-c3cccc(Cl)c3)oc2c1)c1ccccc1`, the activity change, negative = inhibition is reported as 2.59% (inactive). In the case of `CN1CCN(c2ccc(NC(=O)COc3ccc(Cl)cc3Cl)cc2)CC1`, the activity change, negative = inhibition is reported as -32% (active). For `Cn1c(=O)c(=O)n(C)c2cc(S(=O)(=O)NCCN3CCN(c4ccccc4F)CC3)ccc21`, the activity change, negative = inhibition was -46.1% (active). For `COC(=O)c1cc(Oc2ccc(S(=O)(=O)N3CCOCC3)cc2[N+](=O)[O-])cc(C(=O)OC)c1`, the activity change, negative = inhibition was -38.9% (active). For `Cn1c(=O)cc(OCC(=O)N2CCN(c3ccccc3)CC2)c2ccccc21`, the activity change, negative = inhibition was -4.64% (inactive). In the case of `CCc1ccc(NC(=O)c2cc3c(=O)n(Cc4cccnc4)ccc3nc2C)cc1`, the activity change, negative = inhibition is reported as -4.72% (inactive). `COc1ccc(S(=O)(=O)c2c(Nc3ccc(C)cc3)sc(C(=O)c3ccc(C)cc3)c2N)cc1` was tested, and the activity change, negative = inhibition was -13.4% (inactive). For `Cc1cccc(CC(=O)Nc2c3c(nn2-c2cccc(Cl)c2)CS(=O)C3)c1` (centres undefined), the activity change, negative = inhibition was -0.884% (inactive).
